Rows were chosen to be rich in hits. Some 13% of all compounds tested hit in one or more screens of this group.
HCMV antiviral = inhibitors of human cytomegalovirus; HFF cells, HCMV-luciferase reporter, 72 h; stronger effect = lower value; activity change, negative = inhibition, % at 57.5 µM; actives 4.5% (n = 410,000); in the data active means activity change below about -60%; inconclusive means no clear call, values can overlap the other calls; inactive means above about -39%
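After 16 h attachment at 37C, HFF cells received test compound and HCMV-luciferase (1 PFU/cell); reporter luminescence read 72 h later, data normalized against buffer-only and known inhibitor Salinomycin.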
Pf growth 48h = P. falciparum growth inhibition at 48 hours (one generation); actives 5.9% (n = 310,000); Potency, µM (highest dose often 28.7 µM), hits mostly inhibitors; P. falciparum luciferase growth in erythrocytes, 48 h
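Here the parasites carry a stable luciferase gene and grow inside erythrocytes in Albumax-based RPMI medium with compound for one erythrocytic cycle. Activity is scored as loss of luminescent signal.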
Pf growth 96h = P. falciparum growth inhibition at 96 hours | actives 6.9% (n = 320,000) | P. falciparum luciferase reporter growth, 96 h | Potency, µM (top dose mostly 28.7 µM), hits mostly inhibitors | AID 504834
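Erythrocytes infected with luciferase-expressing P. falciparum were dispensed at 2% hematocrit and 0.05% parasitemia (final), then incubated with compounds 96 hours at 37 C in 5% CO2. Luminescence after detection reagent addition reported growth.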
HCV inhibitor = HCV inhibition | Huh7.5.1 HCVcc-Cre infection, luciferase reporter, 44 h | actives 3.4% (n = 340,000) | Potency, µM (series often up to 41.8 µM), hits mostly inhibitors
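After 44 h co-culture of compound, cells and HCVcc-Cre (~0.5 moi), substrate is added for 15 min at room temperature and luciferase measured over 15 sec. Cells were seeded at 1,000/well and pre-cultured 4 h.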
A number is an active result; – = inactive; ? = inconclusive; · = not tested or not shown; ! = not active in a repeat; [ ] = remark or other dose. Unless noted, the call rests on the fitted dose curve; in most records, active means well fitted inhibition curve with a large enough effect; inconclusive means small, poorly fitted or top-dose-only effect, or another doubt; inactive means no such curve, though single readings can be large or run the other way.

SMILES | HCMV antiviral | Pf growth 48h | Pf growth 96h | HCV inhibitor
COc1ccc(NC(=O)C[C@H]2C(=O)N(Cc3ccccc3)C[C@@H]2CSC)cc1 | – | · | · | ·
CCn1cc(CNCc2ccc(OCC(O)CN(C)Cc3ccccc3)cc2)cn1 (configuration not stated) | · | ? | ? | 10µM
COc1ccc(C(=O)CSc2nnc(CN3CCCCC3)n2-c2ccc(Cl)cc2)cc1OC | – | ? | 10µM | ?
O=C(c1ccc2ncsc2c1)N1CCCCC1 | – | – | – | –
COc1ccc(N(C)S(=O)(=O)c2ccc(Cl)c(C(=O)NCCc3ccc(Cl)cc3)c2)cc1 | – | ? | – | 10µM
COc1cc(C(=O)NCC(=O)N/N=C(/C)c2cccs2)cc(OC)c1OC | – | – | 1.7µM | –
COc1ccc(NC(=O)c2ccc(NC(=O)CCS(=O)(=O)c3cccs3)cc2)cc1OC | – | · | · | ·
Cn1nccc1-c1ccc(C(=O)Nc2cccc(NS(C)(=O)=O)c2)c2occc12 | – | · | · | ·
COc1ccc(-n2ncc3c(=O)n(CC(=O)NC(C)C)cnc32)cc1 | – | – | 7.4µM | –
CN(C)c1ccc(NC(=O)c2cn(-c3ccccc3)nc2-c2cccs2)cc1 | – | · | – | ?
Cc1nn2c(C)c(C(=O)NCc3cccc(Br)c3)cnc2c1-c1ccccc1 | – | · | · | ·
CCc1cccc(C)c1NC(=O)CN1CCN(Cc2ccccc2Cl)S1(=O)=O | – | · | · | ·
OC(CN1CCN(c2ccccc2)CC1)c1ccc2c(c1)CCN2 (configuration not stated) | – | – | 9.3µM | –
COc1ccc(NS(=O)(=O)c2ccc(-c3coc(C)n3)cc2)cc1 | – | – | – | ?
Cc1[nH]c2ccccc2c1C1(O)C(=O)N(Cc2ccc(Cl)cc2)c2ccccc21 (configuration not stated) | -99 | · | · | ·
N#Cc1c(/N=C/c2ccccc2)oc(-c2ccccc2)c1-c1ccccc1 | – | ? | – | ?
O=C1c2cccc3cccc(c23)C(=O)N1c1ccc(O)cc1 | – | – | ? | –
COc1ccc(N(CC(=O)N/N=C/c2ccc3c(c2)OCO3)S(=O)(=O)c2ccc(NC(C)=O)cc2)cc1 | – | 13µM | ? | ?
Cc1ccc2c(c1)-c1c(cnn1CC(=O)N1CCN(c3cc(C)ccc3C)CC1)CO2 | – | · | · | ·
O=C(O)c1ccc2nc(-c3ccccc3)sc2c1 | ? | – | ? | –
C=CCSc1nnc(CCc2ccccc2)n1N | – | – | ? | –
Cc1c(Cc2ccccc2)c(=O)oc2cc(OC(C)C(=O)NCC3CCC(C(=O)O)CC3)c(Cl)cc12 (configuration not stated) | – | – | 10µM | ?
COc1ccc(C(CNC(=O)c2cccc(S(=O)(=O)N(C)c3ccccc3)c2)N2CCCC2)cc1 (configuration not stated) | – | ? | ? | ?
COc1ccc(N2CC(NC(=O)C(c3ccccc3)c3ccccc3)CC2=O)cc1 (configuration not stated) | – | · | · | ·
O=C(CCN1C(=O)/C(=C/c2ccccc2F)SC1=S)NCCCN1CCOCC1 | – | ? | – | ?
SMILES | HCMV antiviral | Pf growth 48h | Pf growth 96h | HCV inhibitor
CCN(CC)c1nc(NNC(=O)c2ccccc2)nc(N(CC)CC)n1 | -70.3 | · | · | –
Cc1ccc2oc(C(=O)Nc3nc(-c4ccc(F)cc4)ns3)c(C)c2c1 | – | · | · | ·
COc1ccc(-c2csc(NC(=O)CSc3nnc(Nc4ccccc4C)s3)n2)cc1 | -70 | ? | ? | –
COc1ccc(OC)c(-c2cnc(OC(C)(C)C)nc2OC(C)(C)C)c1 | – | 11.7µM | 10.4µM | –
O=C(Nc1cccs1)Nc1ccc(Br)cc1F | – | ? | 12µM | ?
Cc1sc2ncnc(NCc3cccs3)c2c1C | -92 | – | – | 10µM
CCCCCCn1c(COc2ccccc2F)nnc1SCC(=O)N1c2ccccc2NC(=O)C1(C)C | – | 13µM | 8.3µM | ?
CNc1nc(Cl)nc2c1ncn2-c1ccccc1 | – | · | · | –
O=[N+]([O-])c1ccccc1-c1ccc(/C=N/n2cnnc2)o1 | – | – | – | ·
CCc1nc2ccc(C(=O)Nc3ccc4c(c3)OCO4)cc2nc1CC | – | – | ? | 2µM
NC(=O)c1sc2nc3c(c(-c4cccs4)c2c1N)CCCCC3 | -86 | – | – | –
COc1cccc(C2/C(=C(\O)c3ccc(OC)c(OC)c3)C(=O)C(=O)N2c2cc(C)on2)c1 (configuration not stated) | – | – | 5.22µM | –
CCOc1ccc(-c2cc3nc(C4CCN(C(=O)OC(C)(C)C)CC4)c(C(=O)Nc4ccc(C)cc4C)cn3n2)cc1 | – | · | · | ·
COCCN(C(=O)COC(=O)c1ccc(-c2ccccc2)cc1)c1c(N)n(Cc2ccccc2)c(=O)[nH]c1=O | – | · | · | –
CC(=O)c1ccc(OCC(O)CN2CCN(c3ccc(F)cc3)CC2)cc1 (configuration not stated) | – | · | – | –
CCc1nnc(SCc2cc(C)ccc2C)c2cc3sc(C)cc3n12 | – | · | · | ·
CSc1ccc(CCNC(=O)c2cc(C)nc3c2c(C)nn3-c2ccccc2)cc1 | – | · | · | ·
O=C(Cc1ccc(Cl)cc1)Nc1ccc(Cl)cn1 | – | – | – | –
CC1CCN(C(=O)COC(=O)C23CC4CC(CC(O)(C4)C2)C3)CC1 | – | – | – | –
CCc1nn2c(=O)c(S(=O)(=O)Nc3ccc(C(C)C)cc3)c(C)nc2s1 | -64! | – | – | –
Cc1ccc(-c2cc(C(=O)NC3=NCCS3)c3ccccc3n2)cc1C | – | ? | 2.1µM | ?
O=C(NC1=NCCS1)c1ccccc1Cl | – | – | – | –
CC(C)(C)c1ccc(-c2nnc(-c3ccccc3NC(=O)c3ccc(F)cc3F)o2)cc1 | – | · | · | ·
COc1ccc(NC(=O)C2CCCN(c3nnc(C)c4c(C)n(-c5ccccc5)nc34)C2)cc1Cl (configuration not stated) | -90 | · | · | ·
Cc1cccc2c1N[C@H](/C=C/C(=O)OC(C)(C)C)C2 | – | · | · | ·
SMILES | HCMV antiviral | Pf growth 48h | Pf growth 96h | HCV inhibitor
O=C(Nc1cccc2ccccc12)N1CCN(c2ccc(F)cc2)CC1 | – | – | 1.47µM | –
Cc1occc1C(=O)N1CCN(c2ccc(Cl)cc2)CC1 | ? | – | 4.65µM | –
COc1ccc(NC(=O)CSc2nnc(Cc3cccn3C)n2-c2ccc(F)cc2)cc1OC | – | ? | ? | –
COc1ccc(/C=N/n2c(C)nc3c([nH]c4ccccc43)c2=O)cc1CN1CCCC(C)(C)C1 | – | 12µM | 5.2µM | –
Cc1cn(C)c(CC(=O)N2CCN(c3cccc(C(F)(F)F)c3)CC2)c1C(=O)O | – | · | · | ·
CCOc1cc(/C=C2/C(=N)N3C(=NC2=O)SN=C3S(=O)(=O)C(C)C)ccc1OC(=O)c1ccco1 | – | – | 8.28µM | –
O=C(O)CCCCCN1C(=O)/C(=C\c2ccc(-c3ccc(Cl)cc3)o2)SC1=S | – | – | – | –
Cc1cc(NC(=O)CCC(=O)N(c2ccccc2)C2(C(=O)NC3CCCCC3)CCCC2)no1 | -77 | ? | – | ?
COc1cccc(C(=O)OCCN(C)C(C)(C)C)c1 | · | · | 8.3µM | ·
